Results: PubChem BioAssay (NCATS)
Inconclusive results are not listed. A call without a number means that no potency is given here. A number with no mark means an inactive call. Active and inactive are the calls of the source. Calls come from the whole dose curve; as a rule, active = well fitted curve in the direction sought with a large enough effect; inconclusive = small, poorly fitted or top-dose-only effect, or another doubt; inactive = no such curve, though single readings can be large; an effect the other way counts as inactive or inconclusive.

How the values were obtained:
[1] = target: Rap guanine nucleotide exchange factor 3 (Homo sapiens) (UniProt O95398); assay: Confirmatory qHTS for antagonist of cAMP-regulated guanine nucleotide exchange factor 3 (EPAC1) (AID 1645880); note: nearly all actives have a fitted effect of over 55% in size; note: potency is the fitted concentration of half-maximal effect
Rap guanine nucleotide exchange factor 3 (Homo sapiens), sequence (O95398 whole entry, looked up): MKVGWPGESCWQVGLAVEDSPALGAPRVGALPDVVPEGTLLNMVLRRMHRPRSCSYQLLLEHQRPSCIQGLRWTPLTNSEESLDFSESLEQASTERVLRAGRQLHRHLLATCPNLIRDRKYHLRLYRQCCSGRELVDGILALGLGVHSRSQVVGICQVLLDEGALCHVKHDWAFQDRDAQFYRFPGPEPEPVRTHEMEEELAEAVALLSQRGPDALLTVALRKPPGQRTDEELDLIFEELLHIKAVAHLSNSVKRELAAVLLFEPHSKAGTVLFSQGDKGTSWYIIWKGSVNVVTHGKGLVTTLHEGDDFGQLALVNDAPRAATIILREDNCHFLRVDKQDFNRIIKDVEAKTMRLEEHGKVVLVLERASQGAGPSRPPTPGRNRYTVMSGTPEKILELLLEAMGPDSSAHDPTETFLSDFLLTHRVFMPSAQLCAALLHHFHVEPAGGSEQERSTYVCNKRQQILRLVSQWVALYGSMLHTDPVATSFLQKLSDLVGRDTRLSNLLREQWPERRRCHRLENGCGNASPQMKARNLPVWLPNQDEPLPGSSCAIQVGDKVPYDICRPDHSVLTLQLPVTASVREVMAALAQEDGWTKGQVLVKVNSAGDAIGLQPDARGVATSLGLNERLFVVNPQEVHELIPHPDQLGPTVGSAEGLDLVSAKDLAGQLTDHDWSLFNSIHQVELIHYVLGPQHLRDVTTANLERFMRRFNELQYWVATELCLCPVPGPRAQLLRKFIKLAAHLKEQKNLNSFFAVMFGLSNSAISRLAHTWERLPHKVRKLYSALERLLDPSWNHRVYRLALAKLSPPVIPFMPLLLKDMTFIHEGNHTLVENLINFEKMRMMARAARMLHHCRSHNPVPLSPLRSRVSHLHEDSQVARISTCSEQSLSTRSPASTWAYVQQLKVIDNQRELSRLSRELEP
Summary of the method: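 Nucleotide exchange uses 100 nM EPAC1, 250 nM RAP1B-BODIPY-GDP and 50 uM GDP, with compounds in a concentration-titration series. After 5 min at room temperature, fluorescence (480 nm ex/540 nm em) is read every 5 min for 30 min. Data are normalized to control ATA and DMSO.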

[2] = target: Rap guanine nucleotide exchange factor 3 (Homo sapiens) (UniProt O95398); assay: Confirmatory qHTS for agonist of cAMP-regulated guanine nucleotide exchange factor 3 (EPAC1) (AID 1645881);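 note: EPAC1 catalysed release of BODIPY-GDP from Rap1B seen as fluorescence loss; nearly all actives have a fitted effect of over 75% in size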
[3] = target: Rap guanine nucleotide exchange factor 4 (Homo sapiens) (UniProt Q8WZA2); assay: Confirmatory qHTS for agonist of cAMP-regulated guanine nucleotide exchange factor 4 (EPAC2) (AID 1645884);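 note: nucleotide exchange releases bodipy-GDP from Rap1 and this lowers its fluorescence; nearly all actives have a fitted effect of over 65% in size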
Rap guanine nucleotide exchange factor 4 (Homo sapiens), sequence (Q8WZA2 whole entry, looked up): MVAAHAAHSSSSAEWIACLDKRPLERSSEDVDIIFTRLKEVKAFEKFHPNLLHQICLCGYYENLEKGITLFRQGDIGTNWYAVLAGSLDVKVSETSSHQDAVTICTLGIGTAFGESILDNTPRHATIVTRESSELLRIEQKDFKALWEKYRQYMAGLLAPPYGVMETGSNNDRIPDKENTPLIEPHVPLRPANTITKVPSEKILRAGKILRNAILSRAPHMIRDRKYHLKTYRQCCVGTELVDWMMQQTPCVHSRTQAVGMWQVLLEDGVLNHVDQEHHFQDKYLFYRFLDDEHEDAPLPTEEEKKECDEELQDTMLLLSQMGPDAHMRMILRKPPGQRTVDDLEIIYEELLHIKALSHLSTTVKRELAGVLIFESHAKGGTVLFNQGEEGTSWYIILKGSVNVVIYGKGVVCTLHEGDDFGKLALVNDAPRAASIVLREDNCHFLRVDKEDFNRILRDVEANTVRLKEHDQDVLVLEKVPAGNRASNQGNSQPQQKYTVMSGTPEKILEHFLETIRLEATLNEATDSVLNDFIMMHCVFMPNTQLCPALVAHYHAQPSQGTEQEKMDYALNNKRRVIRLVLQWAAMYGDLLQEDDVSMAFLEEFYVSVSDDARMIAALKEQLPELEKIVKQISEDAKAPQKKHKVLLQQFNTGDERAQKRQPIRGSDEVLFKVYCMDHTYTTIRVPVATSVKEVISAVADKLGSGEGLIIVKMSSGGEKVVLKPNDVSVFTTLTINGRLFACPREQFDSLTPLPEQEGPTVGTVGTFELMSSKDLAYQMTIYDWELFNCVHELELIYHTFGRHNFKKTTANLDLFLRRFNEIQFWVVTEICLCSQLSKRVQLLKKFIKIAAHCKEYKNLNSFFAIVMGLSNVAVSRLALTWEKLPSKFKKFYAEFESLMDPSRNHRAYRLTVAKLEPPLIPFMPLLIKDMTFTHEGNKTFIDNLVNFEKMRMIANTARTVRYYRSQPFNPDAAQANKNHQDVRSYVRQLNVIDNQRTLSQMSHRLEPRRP

[4] = target: Rap guanine nucleotide exchange factor 4 (Homo sapiens) (UniProt Q8WZA2); assay: Confirmatory qHTS for antagonist of cAMP-regulated guanine nucleotide exchange factor 4 (EPAC2) (AID 1645885); note: nearly all actives have a fitted effect of over 25% in size; note: potency is the fitted concentration of half-maximal effect
[5] = target: Rap guanine nucleotide exchange factor 3 (Homo sapiens) (UniProt O95398); assay: Counterscreen qHTS for antagonist of cAMP-regulated guanine nucleotide exchange factor 3 (EPAC1) (AID 1645888);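 note: fluorescence loss as bound BODIPY-GDP is released from Rap1B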
Summary of the method: (§1)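 Rap1B-BODIPY-GDP 250 nM + GDP 50 uM; cpds 7-pt, final 9.74 nM–152 uM (activator mode) or from 7.32 nM upwards (inhibitor mode); RT; FI 480/540 nm at 5 and 30 min, then ± cAMP, reread.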

[6] = target: Rap guanine nucleotide exchange factor 3 (Homo sapiens) (UniProt O95398); assay: Counterscreen qHTS for agonist of cAMP-regulated guanine nucleotide exchange factor 3 (EPAC1) (AID 1645889); note: nearly all actives have a fitted effect of over 40% in size
Summary of the method: as §1

Structure (SMILES)	Potency [1]	Potency [2]	Potency [3]	Potency [4]	Potency [5]	Potency [6]	activation [3]	activity change, negative = inhibition [5]	activation [6]
CCS(=O)(=O)N1CCCC(C(=O)NCCCN(C)Cc2ccccc2)C1 (stereo not given)	inactive	inactive	inactive	inactive	inactive	inactive	–	–	–
CC[C@@]1(c2ccccc2OC)ON(c2ccccc2C(F)(F)F)C1=O	inactive	inactive	inactive	inactive	inactive	inactive	–	–	–
COC(=O)C1=CN(c2ccc(F)cc2)C(N)=C(C#N)C1c1cccc(OC)c1OC (stereo not given)	inactive	inactive	–	inactive	–	–	4.9% [at 17.1 µM, percent relative to cAMP agonist control]	-6.52% [at 30.8 µM]	17% [at 30.8 µM]
CCCc1[nH]nc2c1C(c1cccnc1)C(C#N)=C(N)O2 (stereo not given)	inactive	inactive	–	inactive	–	–	5.78% [at 17.1 µM, percent relative to cAMP agonist control]	-9.67% [at 30.8 µM]	-0.109% [at 30.8 µM]
CC(C)(C(=O)N1CCC1(C)C(=O)NS(=O)(=O)c1ccccc1Cl)c1ccccc1 (stereo not given)	inactive	inactive	–	inactive	–	–	3.96% [at 17.1 µM, percent relative to cAMP agonist control]	0.723% [at 30.8 µM]	1.99% [at 30.8 µM]
Cc1cccc(NC(=S)NC(=O)c2oc3ccccc3c2C)n1	inactive	inactive	inactive	inactive	inactive	inactive	–	–	–
CCN(CC)c1ccc(C(=O)OCC(=O)NCC2CCCO2)cc1 (stereo not given)	inactive	inactive	–	inactive	–	–	4.19% [at 17.1 µM, percent relative to cAMP agonist control]	-1.2% [at 30.8 µM]	25.8% [at 30.8 µM]
O=C(COC(=O)c1c2c(nc3ccccc13)/C(=C/c1ccco1)CC2)NC1CCCC1	30.1 µM (active)	inactive	inactive	inactive	inactive	inactive	–	–	–
CC(C)(C)c1nc(-c2ccccc2)nc2c1OCCC2	inactive	inactive	inactive	inactive	inactive	inactive	–	–	–
O=C(N[C@@H](Cc1c[nH]c2ccccc12)C(=O)O)OCC1c2ccccc2-c2ccccc21	inactive	inactive	inactive	inactive	inactive	inactive	–	–	–
Cc1nc(N(C)Cc2ccccc2)c2c(C)c(C)sc2n1	inactive	inactive	–	inactive	–	–	3.14% [at 17.1 µM, percent relative to cAMP agonist control]	-24.2% [at 30.8 µM]	11.8% [at 30.8 µM]
Cc1nc2c(C(=O)NCCC(C)C)c[nH]n2c(=O)c1Cl	inactive	inactive	inactive	84.9 µM (active)	inactive	inactive	–	–	–
COc1cccc(-c2ccc(C#N)c(OC(=O)c3ccc(Cl)cc3)n2)c1	inactive	inactive	–	inactive	–	–	0.578% [at 17.1 µM, percent relative to cAMP agonist control]	-4.63% [at 30.8 µM]	3.51% [at 30.8 µM]
O=C(NCC1CCCO1)c1ccc(C(=O)NCC2CCCO2)cc1 (stereo not given)	inactive	inactive	–	inactive	–	–	5.86% [at 17.1 µM, percent relative to cAMP agonist control]	-1.36% [at 30.8 µM]	-3.36% [at 30.8 µM]
Cc1ccc2c(c1)C=CC(C#N)N2C(=O)c1ccccc1 (stereo not given)	inactive	inactive	inactive	inactive	inactive	inactive	–	–	–
COc1ccc(OC)c([C@@H]2OCCC=C[C@H]2C)c1	inactive	inactive	inactive	0.0675 µM (active)	inactive	inactive	–	–	–
O=[N+]([O-])c1cc([N+](=O)[O-])c2oc(-c3ccccc3)c(Br)c2c1O	2.69 µM (active)	inactive	inactive	3.01 µM (active)	inactive	inactive	–	–	–
O=C(CNC(=O)c1sc2ccccc2c1Cl)Nc1ccccc1F	inactive	inactive	–	inactive	–	–	11.8% [at 17.1 µM, percent relative to cAMP agonist control]	-19.6% [at 30.8 µM]	2.6% [at 30.8 µM]

Structure (SMILES)	Potency [1]	Potency [2]	Potency [3]	Potency [4]	Potency [5]	Potency [6]	activation [3]	activity change, negative = inhibition [5]	activation [6]
c1ccc(-c2nnc3sc(CN4CCC5(CC4)OCCO5)cn23)cc1	inactive	inactive	inactive	inactive	inactive	inactive	–	–	–
C[C@@H](NC(=O)C1(c2ccccc2)CCN(C(=O)OC(C)(C)C)CC1)C(=O)N[C@@H](C(=O)O)c1ccccc1	42.6 µM (active)	inactive	inactive	42.6 µM (active)	inactive	inactive	–	–	–
CCOC(=O)c1sc2nc(-c3ccco3)c3c(c2c1N)CC(C)(C)OC3	44.7 µM (active)	inactive	–	inactive	–	–	7.15% [at 17.1 µM, percent relative to cAMP agonist control]	-5.49% [at 30.8 µM]	25.5% [at 30.8 µM]
CCOc1ccc(N2C(=O)Nc3ccccc3C2(O)C(=O)NCc2ccc(C)cc2)cc1 (stereo not given)	inactive	inactive	–	inactive	–	–	-4.83% [at 17.1 µM, percent relative to cAMP agonist control]	-5.47% [at 30.8 µM]	7.84% [at 30.8 µM]
CCOC(=O)C1CCCCN1Cc1cn(C)nc1-c1ccccc1F (stereo not given)	inactive	inactive	inactive	inactive	inactive	inactive	–	–	–
COc1ccc(N(C)C(=O)CC2(CC(=O)O)CCCCC2)cc1	inactive	inactive	–	inactive	–	–	8.49% [at 17.1 µM, percent relative to cAMP agonist control]	1.07% [at 30.8 µM]	2.37% [at 30.8 µM]
C/C(=C\c1ccco1)CN1CCN(Cc2ccc(C)o2)C(CCO)C1 (stereo not given)	inactive	inactive	inactive	inactive	inactive	inactive	–	–	–
Cc1nn(CC(=O)N(C)C2CCS(=O)(=O)C2)c(C)c1[N+](=O)[O-] (stereo not given)	inactive	inactive	–	inactive	–	–	2.8% [at 17.1 µM, percent relative to cAMP agonist control]	-13.2% [at 30.8 µM]	30.9% [at 30.8 µM]
O=C(CSc1nc2c([nH]c3ccccc32)c(=O)n1-c1ccccc1F)Nc1cccc(Cl)c1	inactive	inactive	inactive	inactive	inactive	inactive	–	–	–
O=CN1N=C(c2ccccc2)CC1c1ccc(Cl)cc1 (stereo not given)	inactive	inactive	inactive	inactive	inactive	inactive	–	–	–
Cc1ccc(-n2nc3ccc(NC(=O)/C=C/c4ccco4)cc3n2)cc1	39.8 µM (active)	inactive	–	inactive	–	–	5.31% [at 17.1 µM, percent relative to cAMP agonist control]	8.52% [at 30.8 µM]	13.9% [at 30.8 µM]
C=CCOC(=O)C1=C(C)Nc2nnnn2C1c1cccs1 (stereo not given)	inactive	inactive	inactive	inactive	inactive	inactive	–	–	–
O=C(COC(=O)Cc1ccc(Cl)cc1)Nc1ccc2[nH]c(=O)[nH]c2c1	inactive	inactive	–	inactive	–	–	-3.41% [at 17.1 µM, percent relative to cAMP agonist control]	-14.8% [at 30.8 µM]	-0.761% [at 30.8 µM]
COc1ccc(/C=C\c2onc(C)c2S(=O)(=O)N2CCC(C(=O)NCCC(C)C)CC2)cc1	inactive	inactive	–	inactive	–	–	8.7% [at 17.1 µM, percent relative to cAMP agonist control]	-14.8% [at 30.8 µM]	19.1% [at 30.8 µM]
O=[N+]([O-])c1cc(Cl)ccc1NCCc1ccccn1	inactive	inactive	–	inactive	–	–	-1.04% [at 17.1 µM, percent relative to cAMP agonist control]	-15.1% [at 30.8 µM]	-0.252% [at 30.8 µM]
Cc1cc(C)c2nc(C)cc(Nc3ccc(C(=O)NCCO)cc3)c2c1	inactive	inactive	inactive	inactive	inactive	inactive	–	–	–
COCCNC(=O)CSc1nc2cc3c(cc2c(=O)n1CCCCCC(=O)NCc1ccc(OC)cc1)OCO3	inactive	inactive	inactive	inactive	inactive	inactive	–	–	–
